Assay results reported in the OligoGym collection.

What follows are sequences tested against NAGPA (assay: pooled miR-30 sensor sort-seq; sequence = guide strand). Conditions: shRNA.
Note: reference of the scale not given here.

| Sequence | sensor-assay potency score (higher = more potent) |
| --- | --- |
| TTCCTCTCTGCTCTGGACAGGA | -0.227 |
| AAGCCGAATAGTGCAAGCCGGA | -1.15 |
| TTGATGTAGATGCTTCCATTAC | -1.88 |
| AGTAGCAAGTCGTCGTCGCGGG | -1.2 |
| TCTCGTCACACTCTGTGGCTTG | 0.00905 |
| TAGGGCAGTAGCAAGTCGTCGT | 0.274 |
| TTCATGCGGAAGAAGCCGCCGT | -0.589 |
| TTTCAGCAGGAACTCCGCCATT | -1.66 |

The sequences below were run against NAGS in the same assay as above. Conditions: shRNA.

| Sequence | sensor-assay potency score (higher = more potent) |
| --- | --- |
| TAGTCGTCCCTGAGCTTCTTGC | -1.38 |
| TGTAGCTTTAGAGTGAGTCGAG | 0.177 |
| TTGCACACCAGGTCCAGGTCGG | -0.37 |
| TTGAGGAAGATGATTTTGGTGG | -0.197 |
| TTGATGGGGTTGGTGACCCGGG | -1.22 |
| TTGACCAGGTCCACTAGACGGC | -0.973 |
| TTACTCAGGACCTTATGACTGC | -0.0355 |
| TTATTGAGGAAGATGATTTTGG | -0.526 |
| TTTAGAGTGAGTCGAGTTGGGG | -0.776 |
| TCACTGTGTTTGAAGTACCAGG | -0.966 |
| TTAGAGTGAGTCGAGTTGGGGT | -0.187 |
| TCTACCAGCACCTTGCAGCTCT | 0.351 |

These sequences were tested against NAP1L5 in the same assay as above. Conditions: shRNA.

| Sequence | sensor-assay potency score (higher = more potent) |
| --- | --- |
| TCTTATCGCATCGCTTCTGCAG | -1 |
| TATACTTTTTTTCCAGAGCCTG | -1 |
| TTTTTGAGGGCCAGGACTCGGC | -1.25 |
| TTATAGATGTCATTATACTTTT | -1.32 |
| TCTATCTTATCGCATCGCTTCT | -0.911 |
| TTCTATCTTATCGCATCGCTTC | -0.589 |
| TTGGATCTTGGCGAGTAGGGGC | -0.336 |
| ATACTTTTTTTCCAGAGCCTGA | -1.24 |
| TATCTTATCGCATCGCTTCTGC | 0.0139 |
| TTGAGGGCCAGGACTCGGCATT | -1.45 |
| TTGGCTTCTATCTTATCGCATC | -1.13 |

What follows are sequences tested against NARF in the same assay as above. Conditions: shRNA.

| Sequence | sensor-assay potency score (higher = more potent) |
| --- | --- |
| TTATTTGAGCAATTTCACCTGA | 0.612 |
| TTGAACAGCTCCTTGGCCGCAT | 0.2 |
| TTCTTTTTGACTCTCCAGGATA | -1.07 |
| TGGTGCAATCTTGTCTCGCTGT | -0.584 |
| TGAGGTATCACATTTCTTGTTA | -0.0479 |
| TTGAGGAAACCACAGAGTCTTC | -1.68 |
| TTTCTTACTACATTCCTTGCGC | 0.306 |
| AAATCCGCAGCTATCGTCGTAT | -0.245 |
| TTTAGCAGCAAAATAAGGCAAA | -0.927 |
